Here are results for 16 molecules from PubChem BioAssay.

Active and inactive are the calls of the source.

Assay [1] in a line: anti-His antibody binders, primary screen, artefact control for SMM control protein annotation, biochemical, small-molecule microarray, 635 nm fluorescence (AID 1128).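 Note: score merges feature fluorescence with signal-to-noise for each printed compound spot.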 As to conditions: anti-His Alexa647 antibody binding, higher = more signal.
The test system of assay [2] is Human papillomavirus type 1a E7 protein (residues 1-88). The experiment in a line: HPV1a E7 small-molecule binders, primary screen, biochemical, small-molecule microarray, residues 1-88, 635 nm (AID 1129). To be noted: small-molecule microarray binding, fluorescence 635 nm; higher = more signal.
The target of assay [3] is Focal adhesion kinase 1 (Homo sapiens) (UniProt Q05397). The assay can be described thus: small-molecule microarray binders of FAK, primary screen, biochemical, 635/667 nm fluorescence, BSA, DTT (AID 1130).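 Note: composite of spot emission at 667 nm and signal to noise over triplicate slides.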 To be noted: PTK2 binding, 635 nm fluorescence, higher = more signal.
Chain of Focal adhesion kinase 1 (Homo sapiens) (Q05397 whole entry, looked up): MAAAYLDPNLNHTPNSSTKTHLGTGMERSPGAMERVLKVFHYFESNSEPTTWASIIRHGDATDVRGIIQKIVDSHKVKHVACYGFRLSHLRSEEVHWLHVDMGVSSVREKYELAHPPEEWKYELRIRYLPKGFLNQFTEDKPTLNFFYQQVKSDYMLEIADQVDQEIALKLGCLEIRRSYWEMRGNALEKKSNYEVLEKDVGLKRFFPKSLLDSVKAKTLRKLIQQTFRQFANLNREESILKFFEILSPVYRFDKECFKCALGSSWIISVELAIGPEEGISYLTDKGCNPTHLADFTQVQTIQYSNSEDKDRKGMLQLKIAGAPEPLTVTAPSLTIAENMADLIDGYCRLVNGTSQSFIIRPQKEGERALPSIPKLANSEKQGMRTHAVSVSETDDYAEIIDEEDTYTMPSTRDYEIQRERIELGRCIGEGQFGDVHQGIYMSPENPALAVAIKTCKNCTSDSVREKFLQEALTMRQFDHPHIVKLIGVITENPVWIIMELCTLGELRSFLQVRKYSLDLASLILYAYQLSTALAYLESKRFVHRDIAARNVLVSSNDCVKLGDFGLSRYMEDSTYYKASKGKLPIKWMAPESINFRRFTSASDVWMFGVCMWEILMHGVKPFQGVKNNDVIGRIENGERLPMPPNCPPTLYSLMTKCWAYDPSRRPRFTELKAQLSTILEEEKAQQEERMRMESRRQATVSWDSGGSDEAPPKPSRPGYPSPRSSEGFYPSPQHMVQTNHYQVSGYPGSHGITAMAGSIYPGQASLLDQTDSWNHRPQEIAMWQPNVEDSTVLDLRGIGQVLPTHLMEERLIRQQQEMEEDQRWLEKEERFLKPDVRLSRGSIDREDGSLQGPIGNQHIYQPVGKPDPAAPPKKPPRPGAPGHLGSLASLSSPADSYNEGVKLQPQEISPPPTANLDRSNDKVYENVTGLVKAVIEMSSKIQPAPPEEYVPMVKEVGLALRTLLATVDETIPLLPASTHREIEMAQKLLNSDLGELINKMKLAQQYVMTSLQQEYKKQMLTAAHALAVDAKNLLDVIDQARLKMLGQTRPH
For assay [4], the system named is Fibrinogen (Alexa647-labelled). The assay can be described thus: fibrinogen binders on compound microarrays, profiling panel, artefact control for SMM control-protein annotation, biochemical, small-molecule microarray, 635/667 nm fluorescence (AID 1131).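 Note: z-score merges 667 nm fluorescence with per-spot signal-to-noise over triplicate slides.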 To be noted: fibrinogen-A647 binding fluorescence, higher = more signal.
Assay [5] deals with Follistatin (Homo sapiens) (UniProt P19883). The assay can be described thus: follistatin binders on small-molecule microarrays, primary screen, biochemical, small-molecule microarray, 635/667 nm fluorescence (AID 1132). As to conditions: FST binding, 635 nm fluorescence, higher = more signal.
Chain of Follistatin (Homo sapiens) (P19883 whole entry, looked up): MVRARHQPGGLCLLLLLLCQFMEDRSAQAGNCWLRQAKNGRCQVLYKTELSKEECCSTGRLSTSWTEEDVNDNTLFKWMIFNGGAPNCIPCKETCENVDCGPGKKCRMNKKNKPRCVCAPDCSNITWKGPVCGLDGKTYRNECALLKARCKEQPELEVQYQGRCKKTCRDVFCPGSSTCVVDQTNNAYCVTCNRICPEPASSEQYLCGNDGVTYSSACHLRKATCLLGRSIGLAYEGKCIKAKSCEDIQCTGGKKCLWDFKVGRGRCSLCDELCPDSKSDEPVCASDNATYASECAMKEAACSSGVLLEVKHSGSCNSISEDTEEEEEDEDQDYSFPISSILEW
Assay [6] has as its target Fibroblast growth factor 2 (Homo sapiens) (UniProt P09038). The experiment in a line: FGF2 binders on small-molecule microarrays, primary screen, biochemical, small-molecule microarray, 635/667 nm fluorescence (AID 1133). As to conditions: small-molecule microarray binding, FGF2, fluorescence 635/667; higher = more signal.
The nature of assay [7]: mitochondrial membrane potential change in A549 cells, profiling panel, cell-based, JC-1 fluorescence, basal, 24 h, 100 nL (AID 1138).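 Note: A549 lung adenocarcinoma cells under basal conditions with no added stimulus; test concentration not given here.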 As to conditions: higher = more signal.
A further assay relates to Lefty1. The experiment in a line: Lefty1 binders on small-molecule microarrays, primary screen, biochemical, small-molecule microarray, 635/667 nm fluorescence (AID 1139). As to conditions: small-molecule microarray binding, fluorescence 635/667; higher = more signal.
Assay [8] deals with wheat germ agglutinin (Triticum aestivum), Alexa647-labelled. The experiment in a line: wheat germ agglutinin binders on compound microarrays, profiling panel, artefact control for SMM control-protein annotation, biochemical, small-molecule microarray, 635/667 nm fluorescence (AID 1140).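 Note: score merges 667 nm feature emission with signal to noise over triplicate slides.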 As to conditions: WGA-A647 binding, 635 nm fluorescence, higher = more signal.
The target in assay [9] is Luciferin 4-monooxygenase (Photinus pyralis) (UniProt P08659). The experiment in a line: firefly luciferase enzyme inhibitors, primary screen, biochemical, luminescence, purified enzyme, 2006 set (AID 1141).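 Note: cell-free assay with purified firefly luciferase at 100 ng per well in PBS; test concentration not given here.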 To be noted: SteadyGlo luminescence, 30 min, higher = more signal, called active from +8 up or from −8 down.
Chain of Luciferin 4-monooxygenase (Photinus pyralis) (P08659 whole entry, looked up): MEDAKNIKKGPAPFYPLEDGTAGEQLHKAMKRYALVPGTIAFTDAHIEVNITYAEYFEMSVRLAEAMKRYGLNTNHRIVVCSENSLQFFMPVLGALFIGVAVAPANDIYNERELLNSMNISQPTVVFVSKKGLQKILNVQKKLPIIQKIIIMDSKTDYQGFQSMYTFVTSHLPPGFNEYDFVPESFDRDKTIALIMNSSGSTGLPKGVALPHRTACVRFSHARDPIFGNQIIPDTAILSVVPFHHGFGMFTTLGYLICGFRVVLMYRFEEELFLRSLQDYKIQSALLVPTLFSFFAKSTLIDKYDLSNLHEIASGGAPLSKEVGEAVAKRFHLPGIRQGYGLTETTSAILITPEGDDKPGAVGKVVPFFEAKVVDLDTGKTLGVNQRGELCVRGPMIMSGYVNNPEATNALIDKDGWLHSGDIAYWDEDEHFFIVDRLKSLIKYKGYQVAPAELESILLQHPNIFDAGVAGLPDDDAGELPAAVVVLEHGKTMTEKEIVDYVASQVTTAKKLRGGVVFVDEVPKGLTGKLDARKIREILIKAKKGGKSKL

Chain of Fibroblast growth factor 2 (Homo sapiens) (P09038 whole entry, looked up): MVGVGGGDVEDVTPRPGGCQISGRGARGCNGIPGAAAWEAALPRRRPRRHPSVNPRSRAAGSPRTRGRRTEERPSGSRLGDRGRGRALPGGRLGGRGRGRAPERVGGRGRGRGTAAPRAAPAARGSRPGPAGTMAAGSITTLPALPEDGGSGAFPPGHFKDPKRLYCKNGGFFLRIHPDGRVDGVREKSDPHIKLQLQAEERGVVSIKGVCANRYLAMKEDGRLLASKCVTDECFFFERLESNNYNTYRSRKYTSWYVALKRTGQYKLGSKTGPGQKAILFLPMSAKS

As to `C=CCN1C(=O)[C@]2(O[C@H](CCn3cc([C@H](O)c4ccccc4)nn3)[C@@H]([Si](C)(C)c3ccc(OC)cc3)[C@@H]2C)c2cc(NC(=O)c3ccc(OC)cc3)ccc21`, the composite z-score in assay [1] turned out to be 0.66; in assay [2], 0.499; in assay [3] it was 0.748; in assay [4] it was 0.0903; in [5] it was 1.23; in assay [6] it was 0.307. In addition, the composite z-score in the assay with Lefty1 came to 0.794; in assay [8], 0.422. Moreover, the z-score was 0.997 in [7] and -1.16 (inactive) in assay [9].
For `CCOC(=O)C[C@H]1[C@H](OC(=O)Cc2ccc3c(c2)OCO3)[C@@H](NC(=O)Cc2ccc(OC)cc2)c2cc(OCCCO)ccc2N1C(=O)Cc1ccc(OC)cc1`, the composite z-score in assay [1] was 0.247; in assay [2] it was 0.173; in assay [3], -0.113; in assay [4], 0.239; in assay [5] it was -0.147; in assay [6], -0.0689. For the same molecule, the composite z-score in the assay with Lefty1 is 0.0681; in [8], -0.002. Further, the z-score is 1.39 in assay [7] and -0.127 (inactive) in assay [9].
`COCCCNC(=O)[C@@]1(Sc2ccc(C)cc2)CC(=O)N(Cc2ccccc2C(F)(F)F)[C@@H]1c1ccc(CO)cc1I`: the composite z-score is -1.39 in assay [1]; -2.04 in assay [2]; -0.905 in assay [3]; -1.75 in [4]; -1.59 in assay [5]; -1.5 in assay [6]. The composite z-score is -1.78 in the assay on Lefty1 and -1.47 in [8]. In addition, the z-score in assay [7] is -0.288; in assay [9], 0.166 (inactive).
As to `COCCCN1C(=O)[C@@]2(c3ccc([N+](=O)[O-])cc3)CC(=O)N(CC34CC5CC(CC(C5)C3)C4)[C@@H]2c2ccc(CO)cc21`, the composite z-score in [1] is -0.0041; in [2], -0.217; in [3], -0.102; in assay [4], -0.753; in assay [5] it was 1; in [6], 0.232. The composite z-score in the assay with Lefty1 came to 0.739; in assay [8] it was 0.115. Besides, the z-score is 0.961 in [7] and -0.844 (inactive) in assay [9].
On to `CN(C)CCCC[C@@H]1NC(=O)[C@H]2C[C@@H](C(=O)O)[C@@H](c3ccc(O)cc3)N2C1=O`, for which the composite z-score in assay [1] was determined as 3.85; in [2], 1.31; in assay [3] it was 1.99; in assay [4], 1.04; in assay [5] it was 1.52; in assay [6] it was 1.83. Also, the composite z-score in the assay with Lefty1 amounted to 1.63; in assay [8], 1.65. In addition, the z-score in [7] is -0.447; in [9], -0.367 (inactive).
Consider `COC(=O)[C@@]1(Cc2ccc(F)cc2)[C@H]2c3cc(C(=O)N(C)C)n(CCc4ccc(O)c(O)c4)c3C[C@H]2CN1C(=O)c1ccccc1`, for which the composite z-score in [1] is -0.0012; in [2] it was 1.18; in assay [3] it was 0.512; in assay [4], 0.823; in assay [5], -0.123; in [6], -0.72. The figures for the composite z-score (in the assay with Lefty1; in assay [8]) were -0.08 and 0.528, respectively. Also, the results for the z-score in assay [7] and in assay [9] were 0.987 and 0.569 (inactive), respectively.
`COC(=O)C1(Cc2ccccc2)C=C2C(=C(C)C(=O)C2C)CN1` (stereo not given): the composite z-score in assay [1] was 1.21; in [2] it was 0.732; in assay [3], 0.296; in [4], 0.775; in [5], 0.714; in assay [6] it was -0.298. Also, the composite z-score with Lefty1 is -0.104; in assay [8], 0.622. Also, the z-score in assay [7] is 1.47; in assay [9], -0.112 (inactive).
Turning to `C=CCOC(=O)[C@@H]1[C@H]2C(=O)O[C@H](c3ccccc3)[C@H](c3ccccc3)N2[C@H](c2ccc(OCCOC(=O)[C@H]3C[C@H]4C(=O)N[C@@H](CCCCN(C)C)C(=O)N4[C@H]3c3ccc(O)cc3)cc2)[C@@]12C(=O)Nc1ccc(I)cc12`, the composite z-score in assay [1] was 1.2; in assay [2] it was 1.17; in [3] it was 1.03; in assay [4], 0.541; in [5], 1.4; in [6] it was 1.37. Moreover, the composite z-score came to 1.58 in the assay with Lefty1 and 0.538 in [8]. In addition, the z-score was -0.641 in assay [7] and -4.54 (inactive) in assay [9].
Turning to `O=C1C2C=CC(C(O)C3CCCCC3)N(n3cnnc3)C2C(=O)N1Cc1ccccc1` (stereo not given), the composite z-score in assay [1] was -0.526; in assay [2], 1.17; in assay [3], 0.377; in assay [4], 0.983; in assay [5] it was 1.26; in [6], 0.287. In addition, the results for the composite z-score (with Lefty1; in assay [8]) were 1.27 and 1.26, respectively. Besides, the results for the z-score in assay [7] and in assay [9] were -1.96 and 1.54 (inactive), respectively.
`CN1C(=O)C2C=CC(C(O)c3ccc(-c4ccccc4)s3)N(NC(=O)OC(C)(C)C)C2C1=O` (stereo not given): the composite z-score in assay [1] is 0.847; in [2], 1.14; in [3], 0.154; in [4] it was 1.04; in assay [5] it was 0.807; in assay [6] it was 0.498. Further, the composite z-score in the assay on Lefty1 is -0.0773; in [8], 0.904. For the same molecule, the z-score in assay [7] was 0.237; in assay [9], 0.626 (inactive).
Take `CC1CC/C=C\[C@H]2OC34C=CCN(c5ccc6ccccc6c5)C(=O)[C@H]3N(C(C)CO)C(=O)[C@@H]4C2C(=O)O1` (stereo not given in full): the composite z-score is 0.0166 in assay [1]; -1.72 in assay [2]; -0.785 in assay [3]; -1.17 in [4]; -0.69 in assay [5]; -0.911 in assay [6]. Besides, the figures for the composite z-score (in the assay on Lefty1; in assay [8]) were -0.546 and -0.946, respectively. In addition, the results for the z-score in assay [7] and in assay [9] were 0.838 and -1.2 (inactive), respectively.
With `CC(C)NC(=O)[C@@H]1c2ccccc2C(=O)N(Cc2ccc(OC(F)(F)F)cc2)[C@H]1c1ccc(CO)cc1`, the composite z-score in assay [1] is 0.7; in [2] it was 1.18; in [3] it was 0.344; in [4], 0.529; in [5], 1.34; in [6] it was 1.22. The values for the composite z-score (with Lefty1; in [8]) were 0.868 and 0.45, respectively. Also, the values for the z-score in assay [7] and in assay [9] were 0.107 and 0.441 (inactive), respectively.
Take `C[C@@H]1NC(=O)C([C@@H](C)OCc2ccccc2)NC(=O)[C@@]23C(=O)N[C@@H](Cc4ccccc4)C2[C@H](C)[C@@]2(C)O[C@H]2C3/C=C/C/C=C\CNC1=O` (stereo not given in full): the composite z-score in [1] was -0.839; in assay [2], -1.36; in assay [3], -0.526; in assay [4], -0.397; in [5] it was 0.0746; in [6], 0.0742. In addition, the composite z-score in the assay on Lefty1 was 0.0892; in assay [8], -0.117. In addition, the z-score in assay [7] was -0.0956; in assay [9], 0.0545 (inactive).
In the case of `O=C1C2C=CC(C(O)c3ccc([N+](=O)[O-])cc3)N(Nc3ccccc3F)C2C(=O)N1c1ccccc1` (stereo not given), the composite z-score was 1.68 in [1]; 1.19 in assay [2]; -0.119 in assay [3]; 0.717 in [4]; 0.232 in assay [5]; -0.218 in assay [6]. Besides, the results for the composite z-score (in the assay with Lefty1; in assay [8]) were -0.46 and 1.36, respectively. Moreover, the values for the z-score in assay [7] and in assay [9] were -0.675 and 0.739 (inactive), respectively.
As for `CC1CC/C=C\[C@H]2OC34C=CCN(c5ccc(Cl)cc5)C(=O)[C@H]3N(CCCCCCO)C(=O)[C@]4(C)C2C(=O)O1` (stereo not given in full), the composite z-score is 0.867 in assay [1]; -0.629 in [2]; -0.487 in assay [3]; -0.87 in assay [4]; -0.518 in assay [5]; -0.662 in [6]. Further, the composite z-score in the assay with Lefty1 was -0.629; in [8] it was -0.988. Further, the z-score in [7] is 1; in [9], -1.55 (inactive).
In the case of `O=C(O)[C@H](Cc1ccccc1)n1cc(C2(O)CCCCC2)nn1`, the composite z-score in [1] was found to be 0.689; in assay [2], 0.357; in [3], 0.736; in assay [4], 0.52; in assay [5], 0.142; in assay [6] it was 0.278. For the same molecule, the composite z-score with Lefty1 was found to be 0.676; in assay [8] it was 0.0402. For the same molecule, the z-score in [7] is -0.141; in assay [9], -0.0102 (inactive).
